# Assay results: publication PMC4336329 (PLoS ONE, 2015)
# Screen size: about 310,000 compounds; about 14,000 (4.5%) showed an effect of 50% or more. Effects have a minus sign here. This excerpt belongs to a sample that is enriched for strong results.
# Target: human ether-à-go-go-related gene (hERG) potassium channel (human, UniProt Q12809)
# Assay: primary screen, population patch clamp on CHO cells stably expressing hERG; higher = less effect of the substance
# 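Note: peak tail current of the secondary pulse compared with the same well before compound.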
# Chain of human ether-à-go-go-related gene (hERG) potassium channel (Q12809 whole entry, looked up): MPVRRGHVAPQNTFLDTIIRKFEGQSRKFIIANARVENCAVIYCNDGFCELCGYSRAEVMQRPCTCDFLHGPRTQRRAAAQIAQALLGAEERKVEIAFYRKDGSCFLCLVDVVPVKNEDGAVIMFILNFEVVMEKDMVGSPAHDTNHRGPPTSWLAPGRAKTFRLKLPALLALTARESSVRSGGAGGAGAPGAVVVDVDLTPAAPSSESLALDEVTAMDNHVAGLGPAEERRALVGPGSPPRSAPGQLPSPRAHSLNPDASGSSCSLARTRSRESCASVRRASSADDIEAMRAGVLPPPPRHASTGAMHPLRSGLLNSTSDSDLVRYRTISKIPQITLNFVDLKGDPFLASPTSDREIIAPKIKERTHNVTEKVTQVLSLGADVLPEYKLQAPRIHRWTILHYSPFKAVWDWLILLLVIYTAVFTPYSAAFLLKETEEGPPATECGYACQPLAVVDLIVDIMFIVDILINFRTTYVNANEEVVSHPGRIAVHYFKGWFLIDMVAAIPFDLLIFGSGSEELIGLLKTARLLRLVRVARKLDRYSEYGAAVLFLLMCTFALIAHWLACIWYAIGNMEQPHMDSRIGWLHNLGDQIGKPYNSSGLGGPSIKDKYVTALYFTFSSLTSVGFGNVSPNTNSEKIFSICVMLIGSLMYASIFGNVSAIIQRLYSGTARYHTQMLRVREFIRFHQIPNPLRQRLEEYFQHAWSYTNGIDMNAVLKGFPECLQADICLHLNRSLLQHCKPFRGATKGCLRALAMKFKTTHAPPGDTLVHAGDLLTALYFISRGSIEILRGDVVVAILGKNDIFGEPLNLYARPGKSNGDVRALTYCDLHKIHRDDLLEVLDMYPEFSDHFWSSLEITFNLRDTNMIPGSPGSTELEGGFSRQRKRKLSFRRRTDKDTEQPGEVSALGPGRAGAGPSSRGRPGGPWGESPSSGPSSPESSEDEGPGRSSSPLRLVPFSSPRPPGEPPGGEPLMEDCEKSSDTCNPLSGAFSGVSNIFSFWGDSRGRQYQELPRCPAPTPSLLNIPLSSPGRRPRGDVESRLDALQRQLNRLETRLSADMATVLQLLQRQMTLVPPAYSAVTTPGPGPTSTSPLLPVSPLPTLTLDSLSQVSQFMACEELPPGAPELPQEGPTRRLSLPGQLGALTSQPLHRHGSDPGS
row,Compound,"hERG current change (%, negative = inhibition) at 10uM [%]"
1,COc1ccc(NC(=O)C2CCC(CNS(=O)(=O)c3csc(C(N)=O)c3)CC2)cc1OC (stereo not drawn),15.3
2,O=C1CC(N2CCSCC2)C(=O)N1c1cccc(Br)c1 (stereo not drawn),-3.54
3,COc1cccc(CN2CCC(n3nccc3NC(=O)CCOc3ccccc3)CC2)c1O,-61.5
4,COc1ccc(S(=O)(=O)N2CCN(CC(=O)Nc3ccccc3Cl)CC2)cc1,-1.6
5,CC(C)N1C(=O)CC(Nc2ccc(N3CCOCC3)cc2)C1=O (stereo not drawn),2.64
6,Cc1ccnc(NC(=O)c2cc3ccccc3oc2=O)c1,8.47
7,O=C(/C=C/c1ccc(Cl)c(Cl)c1)NCCCn1ccnc1,-41.7
8,O=C(c1ccc(Oc2ccc([N+](=O)[O-])cc2Cl)cc1)N1CCCC1,-32.2
9,O=C(O)C(=O)O.c1ccc(-c2ccccc2OCCCN2CCCCCC2)cc1,-80.1
10,O=C(CNC(=O)C1COc2ccccc2O1)N/N=C\c1ccc(Cl)cc1 (stereo not drawn),-69.4
11,COc1ccccc1C(=O)NCc1ccc(-c2nc3ccccc3s2)cc1,-11
12,Cc1noc(C)c1COc1cccc(C(=O)N(C)Cc2nc3ccccc3c(=O)[nH]2)c1,-23.5
13,O=C(NCc1ccccn1)[C@H]1C[C@@H]1[C@H](NP(=O)(c1ccccc1)c1ccccc1)c1ccccc1,-9
14,Cc1ccc(C(=O)N2CCN(C)CC2)cc1S(=O)(=O)N1CCCCCC1,-25.9
15,Cc1cc(F)ccc1S(=O)(=O)NCC(c1ccc2c(c1)OCO2)N1CCOCC1 (stereo not drawn),-16.8
16,COc1ccc(COC(=O)C2=C(C)NC(=O)NC2c2cccc(OC)c2OC)cc1 (stereo not drawn),5.25
17,CCOc1ccc(S(=O)(=O)N2CCOCC2)cc1NC(=O)CSCC(=O)Nc1cccc(C)c1,-11.4
18,COC(=O)N[C@H](CC(C)=O)c1cccc(C(F)(F)F)c1,19.5
19,O=C(c1cc(COc2ccc(F)cc2Cl)on1)N1CCSCC1,-4.58
20,COc1cc2ccccc2cc1C(=O)Nc1ccncc1,-24.8
21,Cn1nc(C(F)(F)F)c(-c2ccc(Br)cc2)c1NC(=O)c1ccco1,-63.5

row,Compound,"hERG current change (%, negative = inhibition) at 10uM [%]"
1,COc1ccc(COC(=O)C2CCN(S(=O)(=O)c3ccc(C)cc3)CC2)cc1,-7.61
2,Cn1nc(C(=O)NCC2CCCO2)c2ccccc2c1=O (stereo not drawn),-3
3,CCOC(=O)C1CCN(CC(C)(C)NS(=O)(=O)c2ccc(C)cc2)CC1,-4.95
4,O=c1c2ccccc2[nH]c(=S)n1-c1ccc2c(c1)OCO2,13.1
5,CCn1c(SCC(=O)Nc2nc(C)cs2)nnc1-c1ccco1,-50.8
6,Cc1occc1-c1nnc(SCC(=O)c2ccc(Cl)cc2)n1CC1CCCO1 (stereo not drawn),-65.1
7,Cc1cc(C)cc(NC(=S)N2CCN(C(=O)c3ccco3)CC2)c1,-0.347
8,COc1cccc(-c2ccc(NC(=O)C3CCCN(CCCn4cccn4)C3)cc2)c1 (stereo not drawn),-64.1
9,COc1ccccc1OCCNCC(O)COc1cccc2[nH]c3ccccc3c12 (stereo not drawn),-65.6
10,CCCc1cc2c(cc1NC(=O)c1ccccc1F)OCO2,-11.3
11,Cc1ccc(C(=O)N(C)Cc2ccccc2)cc1S(=O)(=O)N1CCOCC1,-12.8
12,O=C(O)c1cc(S(=O)(=O)N2CCCCCC2)ccc1Cl,20
13,O=C(Nc1ccc([N+](=O)[O-])cc1)Nc1ccc2c(c1)OCCO2,24.6
14,CCC1CCc2c(sc(NC(=O)C3c4ccccc4Oc4ccccc43)c2C(N)=O)C1 (stereo not drawn),2.02
15,CC(OCC(O)CN(C)CCOc1ccccc1)c1ccc(Cl)cc1 (stereo not drawn),-43.5
16,Cc1cccn2c(=O)c3cc(C(=O)NC4CCS(=O)(=O)C4)n(Cc4ccccc4)c3nc12 (stereo not drawn),-4.36
17,O=C(NCc1ccccc1)c1ccc(C2SCC(=O)N2Cc2ccccc2)cc1 (stereo not drawn),-12.6
18,Oc1ccccc1-c1nc(N2CCN(Cc3ccccc3)CC2)c2ccccc2n1,10.5
19,CC1(C)Cc2c(sc3nc(-c4cccs4)n(N)c(=O)c23)CO1,-22.5
20,Cc1ccccc1-c1nc2cc(N)ccc2o1,-15.6
21,CCCN(CC1CC1)C(=O)COC(=O)c1oc2c(F)cccc2c1C,-52.8
